Experiment [1] can be described thus: qHTS to identify inhibitors of the type 1 interferon - major histocompatibility complex class I in skeletal muscle: primary screen against the NCATS Pharmaceutical Collection (AID 1347407).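 Also: luminescence of HiBiT knocked into endogenous HLA-B as interferon-induced MHC class I level; % is scaled to controls: 0 for no effect and ±100 for the full control effect.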 In a few lines: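 Cells were seeded with 4 ng/ml IFN-beta, incubated 1 h, then dosed with compounds over eight 1:5 steps up to 46 uM final. After 24 h at 37 C, HiBiT lytic reagent was added and luminescence read after 10 min lysis in the dark.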

Experiment [2] concerns the target Protein phosphatase 1D (Homo sapiens) (UniProt O15297). In words: RapidFire Mass Spectrometry qHTS Assay for Modulators of WT P53-Induced Phosphatase 1 (WIP1) (AID 1347424).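 Also: amount of dephosphorylated VEPPL-S-QETFS peptide product formed by WIP1; series mostly up to about 63 µM; plate controls were DMSO wells for no effect and GSK830371 inhibitor control at 10 µM for full effect.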 In short, it runs like this:
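WIP1 (10 nM final) was preincubated 1 h at room temperature with compounds in Tris-HCl pH 7.5, 30 mM MgCl2, TCEP, EGTA, BSA; 2 uM VEPPL-pS-QETFS phosphopeptide was added for 5 min, quenched with formic acid, and dephosphorylated product quantified by RapidFire MS.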

Experiment [3] shares this target. Kind of experiment: Rhodamine-PBP qHTS Assay for Modulators of WT P53-Induced Phosphatase 1 (WIP1) (AID 1347425). Also: % of control where 0% means no effect. In a few lines: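 WIP1 (5 nM final) was preincubated with compound for 1 hour at room temperature. It then dephosphorylated 10 uM VEPPL-pS-QETFS peptide in Tris-HCl pH 7.5 with 30 mM MgCl2. Released Pi was detected by 10 uM Rh-PBP fluorescence (ex 525/em 598 nm) read at 1-min intervals for 11 min, as delta f1 - f0.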

The nature of experiment [4]: Primary qHTS for inhibitors of La Crosse Virus (LACV) - induced cell death in SH-SY5Y cells (AID 1508616).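 Also: top concentration of the series differs between compounds; 0% = infected DMSO wells and 100% = uninfected DMSO wells; higher means more rescue of cells from virus-induced death.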 In a few lines: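 Readout was luminescence from ATPLite 1step added after a 6-day LACV infection (0.01 MOI) of SH-SY5Y cells that had received pin-transferred compound 24 hr after seeding.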
The target in experiment [5] is Calcium and integrin-binding protein 1 (Homo sapiens) (UniProt Q99828). In words: Primary qHTS for Identification of Calcium Integrin Binding Protein 1 (CIB1) Competitor (AID 1508620).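 Also: GST tagged CIB1 binding a fluorescein labelled alphaIIb integrin peptide tracer; top concentration of the series differs between compounds; % is scaled to controls: 0 for no effect and ±100 for the full control effect.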 In short, it runs like this: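 Fluorescence polarization competition: CIB1-GST (1 uM final) preincubated with compound 15 min at room temperature, then FITC-labeled alphaIIb peptide (100 nM final) added for another 15 min. Polarization read at Ex 480/Em 540.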

Experiment [6] can be described thus: qHTS to identify inhibitors of the type 1 interferon - major histocompatibility complex class I in skeletal muscle: primary screen against the NCATS LOPAC collection (AID 1347405).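 Also: lytic HiBiT luminescence reporting HLA-B protein level; % is scaled to controls: 0 for no effect and ±100 for the full control effect.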 In short, it runs like this:
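Cells: C25cl48 human myoblasts, HiBiT-tagged HLA-B*08:01, stimulated with IFN-beta 4.0 ng/ml. Compounds are titrated 1:4.3 over 7 points from 46 uM final and incubated 24 hrs; endogenous MHC class I is quantified by HiBiT lytic luminescence.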

Experiment [7] in a line: qHTS for inhibitors of adenylyl cyclases using a fission yeast platform: a pilot screen against the NCATS LOPAC library (AID 1347410).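 Also: plate controls were DMSO vehicle for no effect and DPI positive control for full effect.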 In a few lines: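 Growth medium went into the plates first, then compounds were pinned (final up to 57 µM), then CHP2027 yeast were added. Plates were incubated overnight (18 h) at 30C in the dark, and GFP was measured by laser scanning cytometry.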

In experiment [8] the target is Single-stranded DNA cytosine deaminase (Homo sapiens) (UniProt Q9GZX7). Kind of experiment: Validation qHTS assay for inhibitors of Activation Induced Cytidine Deaminase (AID): AID signal (AID 1347429). Also: % is scaled to controls: 0 for no effect and ±100 for the full control effect. In a few lines:
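In this coupled qHTS, AID deaminates a FRET-labelled ssDNA substrate in the presence of UDG over 4 hr at room temperature. Compounds span up to 114 uM final.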

The target of experiment [9] is Calcium and integrin-binding protein 1 (Homo sapiens) (UniProt Q99828). Kind of experiment: Validation qHTS for Identification of Calcium Integrin Binding protein 1 (CIB1) Competitor (AID 1508618). Also: % is scaled to controls: 0 for no effect and ±100 for the full control effect. In short, it runs like this: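 Fluorescence polarization with 1 uM CIB1-GST and 100 nM FITC-alphaIIb peptide in HEPES pH 7.4, NaCl, 5 mM CaCl2, Tween20. Compounds at up to 114 uM final, preincubated with protein 15 min; read after 15 min more at RT.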

Experiment [10] is described as follows: Counterscreen qHTS for small molecule stabilizers of the endoplasmic reticulum resident proteome: GLuc-NoTag assay (AID 1508627). Also: potency is read from the fitted curve at half-maximal effect.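 As to activity change, negative = inhibition: SH-SY5Y cells given compound then 100 nM thapsigargin to empty ER calcium; series mostly up to about 76 µM; 0% = thapsigargin alone and -100% = DMSO vehicle control.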 In short, it runs like this:
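SH-SY5Y cells stably expressing constitutively secreted GLuc (no SERCaMP tag) were pre-incubated 5 h, treated with compound for 19 h, then 100 nM thapsigargin for 4 h at 37C; medium GLuc read by coelenterazine luminescence.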

A short description of experiment [11]: Confirmatory qHTS for small molecule stabilizers of the endoplasmic reticulum resident proteome: Secreted ER Calcium Modulated Protein (SERCaMP) assay (AID 1508628). Also: nearly all actives have a fitted effect of over 40% in size. Also: potency is read from the fitted curve at half-maximal effect. In a few lines: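 We seeded SH-SY5Y-GLuc-SERCaMP cells, added compounds (three concentrations in the primary run, eleven up to 76.6 uM in confirmation), incubated 16 h, depleted ER calcium with thapsigargin, and read luciferase 4 h later.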

Experiment [12] is described as follows: Primary qHTS for inhibitors of SARS-S pseudo-typed particle cell entry (AID 1479145; calls by dose curve; also: nearly all actives have a fitted effect of over 45% in size).
Experiment [13] is described as follows: Primary qHTS for Huh7 cytotoxicity: counterscreen for inhibitors of MERS-S pseudotyped particle cell entry (AID 1479147; calls by dose curve).
Experiment [14] can be described thus: Primary qHTS for inhibitors of MERS-S pseudo-typed particle cell entry (AID 1479149; calls by dose curve; also: nearly all actives have a fitted effect of over 60% in size).
The nature of experiment [15]: Primary qHTS for Vero E6 cytotoxicity: counterscreen for inhibitors of SARS-S pseudo-typed particle cell entry (AID 1479150; calls by dose curve).

Unmarked numbers belong to inactive results. Results filed as inconclusive are left out. The source made the active and inactive calls. Unless noted, calls follow the shape of the dose curve; as a rule, active = well fitted curve in the direction sought with a large enough effect; inconclusive = small, poorly fitted or top-dose-only effect, or another doubt; inactive = no such curve, though single readings can be large; an effect the other way counts as inactive or inconclusive.

Chain of Single-stranded DNA cytosine deaminase (Homo sapiens) (Q9GZX7 whole entry, looked up): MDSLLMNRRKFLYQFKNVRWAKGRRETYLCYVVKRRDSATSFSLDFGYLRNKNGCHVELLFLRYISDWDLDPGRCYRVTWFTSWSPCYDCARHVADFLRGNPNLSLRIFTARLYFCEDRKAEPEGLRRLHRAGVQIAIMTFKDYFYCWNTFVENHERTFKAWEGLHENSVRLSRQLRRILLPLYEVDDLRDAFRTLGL
Chain of Protein phosphatase 1D (Homo sapiens) (O15297 whole entry, looked up): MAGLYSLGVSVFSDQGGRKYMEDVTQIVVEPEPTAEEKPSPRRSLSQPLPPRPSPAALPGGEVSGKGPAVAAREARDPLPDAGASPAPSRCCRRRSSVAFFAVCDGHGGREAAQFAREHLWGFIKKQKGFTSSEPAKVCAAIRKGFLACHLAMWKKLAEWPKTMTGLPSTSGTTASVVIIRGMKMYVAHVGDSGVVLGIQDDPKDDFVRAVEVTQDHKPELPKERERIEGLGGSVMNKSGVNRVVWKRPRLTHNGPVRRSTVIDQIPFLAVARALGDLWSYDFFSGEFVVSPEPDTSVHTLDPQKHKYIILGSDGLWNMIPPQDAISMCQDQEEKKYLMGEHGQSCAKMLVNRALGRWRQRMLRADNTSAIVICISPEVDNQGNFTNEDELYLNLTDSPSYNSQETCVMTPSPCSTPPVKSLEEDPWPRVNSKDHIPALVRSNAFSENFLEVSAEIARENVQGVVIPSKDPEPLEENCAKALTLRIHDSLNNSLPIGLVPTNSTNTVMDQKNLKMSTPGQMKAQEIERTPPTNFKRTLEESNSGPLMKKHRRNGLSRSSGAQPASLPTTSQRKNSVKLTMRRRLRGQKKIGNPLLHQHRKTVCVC
Chain of Calcium and integrin-binding protein 1 (Homo sapiens) (Q99828 whole entry, looked up): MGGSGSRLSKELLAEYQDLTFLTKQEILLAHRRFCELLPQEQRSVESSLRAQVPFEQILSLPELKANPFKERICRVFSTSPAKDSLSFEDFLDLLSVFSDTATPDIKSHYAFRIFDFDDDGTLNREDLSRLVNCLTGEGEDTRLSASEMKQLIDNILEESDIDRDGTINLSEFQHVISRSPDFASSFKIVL

Take `O=[N+]([O-])c1cc([N+](=O)[O-])c2ccccc2c1`: the call in experiment [1], in [3], in experiment [4] and in experiment [5] was inactive. In experiment [2], the Potency entry is “inactive”.

Consider `NC1CCc2cc(O)c(O)cc2C1` (stereo unspecified), for which the Potency result in [6], in experiment [10] and in experiment [11] was “inactive” throughout. Moreover, the compound was classed as inactive in experiment [7], in experiment [8] and in experiment [9].

In the case of `CC[N+]1(CCOC(=O)C(O)(c2ccccc2)c2ccccc2)CCCCC1`, the compound was classed as inactive in experiment [1], in experiment [3], in [4] and in experiment [5]. The Potency result in [2], in experiment [12], in [13], in [14] and in [15] was “inactive” each time.

With `CNCCc1ccc(O)c(O)c1`, the Potency result in experiment [6] is “inactive”. For the same compound, the result in experiment [7], in experiment [8] and in experiment [9] was inactive. For the same compound, the Potency in experiment [10] was 11.2 µM (active); in experiment [11] it was 39.8 µM (active).

As for `CC1=C(C(=O)O)N2C(=O)[C@@H](N)[C@H]2SC1`, the activity change, negative = inhibition in experiment [1] is -3.5% [at 19 µM]; in experiment [2], 5.52% [at 26.6 µM]; in [3], 6.57% [at 23.8 µM]. Also, the activity change in experiment [4] was -1.92% [at 1.78 µM]. Moreover, the result in experiment [5] was inactive.

`S=C(SSC(=S)N1CCCCC1)N1CCCCC1`: the compound was called inactive in [1] and in experiment [3]. Moreover, in experiment [2], the Potency entry was “inactive”.

Regarding `C[C@@H]1O[C@H](C[N+](C)(C)C)C[C@H]1O`, the Potency result in [6] was “inactive”. Besides, the result in experiment [7], in [8], in experiment [4] and in experiment [9] was inactive.

With `CC(C)NCC(O)c1ccc([N+](=O)[O-])cc1` (stereo unspecified), the compound was called inactive in experiment [1], in experiment [3], in experiment [4] and in experiment [5]. Moreover, the Potency result in experiment [2] was “inactive”.

On to `Cc1cc(O)ccc1Cl`, for which the compound was classed as inactive in experiment [1], in experiment [3], in experiment [4] and in [5]. In addition, the Potency result in experiment [2], in [12], in experiment [13], in experiment [14] and in experiment [15] was “inactive” throughout.

On to `COC(=O)c1cncn1C(C)c1ccccc1` (stereo unspecified), for which the compound was called inactive in experiment [1], in experiment [3], in [4] and in [5]. Moreover, the Potency entry in experiment [2], in experiment [12], in experiment [13], in experiment [14] and in experiment [15] was “inactive” in each case.

For the compound `CCCCOC(=O)c1ccccc1C(=O)OCc1ccccc1`, the compound was called inactive in [1], in [3], in experiment [4] and in experiment [5]. In [2], the Potency result is “inactive”.

With `C1CCC(NC2CCCCC2)CC1`, the compound was called inactive in experiment [1], in experiment [3] and in experiment [5]. Moreover, the Potency result in experiment [2], in experiment [12], in [13], in [14] and in experiment [15] was “inactive” in each case.

Consider `COC(C)(C)CCCC(C)C/C=C/C(C)=C/C(=O)OC(C)C` (stereo unspecified), for which the compound was classed as inactive in experiment [1], in [3], in [4] and in [5]. The Potency entry in experiment [2] is “inactive”.

As for `O=[N+]([O-])c1ccc([As](=O)(O)O)cc1`, the compound was classed as inactive in experiment [1], in experiment [3], in experiment [4] and in experiment [5]. The Potency entry in experiment [2], in experiment [12], in [13] and in [15] was “inactive” throughout.

Take `C[N+](C)(C)CC(=O)O`: the Potency result in [6], in [12], in experiment [13], in [14] and in experiment [15] was “inactive” throughout. The compound was called inactive in experiment [7] and in experiment [9].

For the compound `Oc1ccc2c3c1O[C@H]1c4[nH]c5c(c4C[C@@]4(O)[C@@H](C2)N(CC2CC2)CC[C@]314)C[C@@]1(O)[C@H]2Cc3ccc(O)c4c3[C@@]1(CCN2CC1CC1)[C@H]5O4`, the Potency result in [6] was “inactive”. Further, the call in [7], in experiment [8], in [4], in experiment [9] and in experiment [5] was inactive.

These data come from PubChem BioAssay (NCATS).
